Reference: ChEMBL document CHEMBL1201862, “PubChem BioAssay data set” (2004)
The whole screen tested about 390,000 compounds, of which about 17,000 (4.4%) were called active. Not shown: some 8% with an inconclusive outcome. No cut-off for these calls is given here. Only a selection was taken, and actives are over-represented in it overall.

biological target: T1, Lysine-specific demethylase 4A (Homo sapiens) (UniProt O75164); experiment: qHTS Assay for Inhibitors of JMJD2A-Tudor Domain. [Related pubchem assays (depositor defined):AID504402]; type: functional
T1 sequence (whole entry): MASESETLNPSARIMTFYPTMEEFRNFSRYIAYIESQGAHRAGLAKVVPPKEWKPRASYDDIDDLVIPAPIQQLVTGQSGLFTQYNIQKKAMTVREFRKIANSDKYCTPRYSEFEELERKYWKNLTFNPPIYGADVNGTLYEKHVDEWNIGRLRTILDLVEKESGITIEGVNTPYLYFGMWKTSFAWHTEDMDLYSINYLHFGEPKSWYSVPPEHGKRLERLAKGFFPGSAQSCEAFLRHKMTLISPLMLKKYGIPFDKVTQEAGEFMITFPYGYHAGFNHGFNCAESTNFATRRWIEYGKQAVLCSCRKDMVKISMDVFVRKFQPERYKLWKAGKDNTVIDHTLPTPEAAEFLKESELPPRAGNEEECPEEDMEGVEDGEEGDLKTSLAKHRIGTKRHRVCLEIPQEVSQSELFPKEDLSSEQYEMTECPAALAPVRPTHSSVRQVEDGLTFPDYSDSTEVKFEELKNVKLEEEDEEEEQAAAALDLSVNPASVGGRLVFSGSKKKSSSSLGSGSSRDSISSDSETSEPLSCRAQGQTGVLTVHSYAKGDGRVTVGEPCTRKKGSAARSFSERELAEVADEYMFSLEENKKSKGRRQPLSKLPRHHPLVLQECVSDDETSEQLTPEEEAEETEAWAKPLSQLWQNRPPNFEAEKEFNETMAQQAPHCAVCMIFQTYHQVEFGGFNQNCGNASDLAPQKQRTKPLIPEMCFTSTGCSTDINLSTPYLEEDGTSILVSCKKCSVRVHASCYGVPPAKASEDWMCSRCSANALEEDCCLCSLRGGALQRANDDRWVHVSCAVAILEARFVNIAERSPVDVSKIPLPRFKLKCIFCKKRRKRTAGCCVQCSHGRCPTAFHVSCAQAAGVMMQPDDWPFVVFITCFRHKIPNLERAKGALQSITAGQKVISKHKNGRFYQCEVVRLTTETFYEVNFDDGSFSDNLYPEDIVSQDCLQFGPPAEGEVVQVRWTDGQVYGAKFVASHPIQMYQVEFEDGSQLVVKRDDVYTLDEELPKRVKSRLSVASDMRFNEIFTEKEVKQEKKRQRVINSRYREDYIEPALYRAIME

Potency, active:
CCCc1nnc(NC(=O)C2C(=O)c3cccc4c3N(CC4)C2=O)s1 (stereo not drawn) 44.7 µM, Cl.NC(CCC(=O)O)C(=O)O (stereo not drawn) 3.55 µM, Cl.N[C@@H](CCC(=O)O)C(=O)O 20 µM
